Publication PMC7862700, “An all-to-all approach to the identification of sequence-specific readers for epigenetic DNA modifications on cytosine”

Experiments:
Test in all cases: DAPPL (digital affinity profiling via proximity ligation, sequencing); 10 mM Tris-HCl pH 7.5, 50 mM NaCl, 1 mM DTT, 4% glycerol, room temperature, 30 min; GST-TFs on glutathione beads, 16-mer random dsDNA library, 0.1% formaldehyde crosslink after washing; high values mean tight binding
[1] = target: T1, FEV (Homo sapiens, UniProt Q99581 1-238); conditions: protein: recombinant; tags: N-terminal GST; dsDNA, one strand shown
T1 sequence: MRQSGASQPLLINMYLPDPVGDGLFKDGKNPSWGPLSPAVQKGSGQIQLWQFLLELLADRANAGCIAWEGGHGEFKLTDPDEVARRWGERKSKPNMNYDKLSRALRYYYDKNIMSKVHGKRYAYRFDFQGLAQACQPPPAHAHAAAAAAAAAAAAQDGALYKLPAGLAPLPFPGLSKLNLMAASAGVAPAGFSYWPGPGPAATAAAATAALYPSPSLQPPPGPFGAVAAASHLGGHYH
Outline: (§1)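 Sequencing on an Illumina NextSeq500 followed washing, crosslinking with 0.1% formaldehyde, proximity ligation (BsaI/T4 ligase, 1 h, 37 °C) and PCR amplification of pools that had been incubated for 30 min at room temperature with 200 nmole of a random double-stranded 16-mer DNA library in Tris/NaCl/DTT/glycerol buffer. Each pool held DNA-barcoded human transcription factors, expressed in yeast as GST fusions and captured on glutathione beads, plus a tag-only sample. Binding signal is a hexamer's read frequency for a factor divided by its frequency in the tag-only sample.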

[2] = target: ETV5 (Homo sapiens, UniProt P41161 1-510); conditions: protein: recombinant; tags: N-terminal GST; dsDNA, one strand shown
Chain of ETV5 (P41161 whole entry): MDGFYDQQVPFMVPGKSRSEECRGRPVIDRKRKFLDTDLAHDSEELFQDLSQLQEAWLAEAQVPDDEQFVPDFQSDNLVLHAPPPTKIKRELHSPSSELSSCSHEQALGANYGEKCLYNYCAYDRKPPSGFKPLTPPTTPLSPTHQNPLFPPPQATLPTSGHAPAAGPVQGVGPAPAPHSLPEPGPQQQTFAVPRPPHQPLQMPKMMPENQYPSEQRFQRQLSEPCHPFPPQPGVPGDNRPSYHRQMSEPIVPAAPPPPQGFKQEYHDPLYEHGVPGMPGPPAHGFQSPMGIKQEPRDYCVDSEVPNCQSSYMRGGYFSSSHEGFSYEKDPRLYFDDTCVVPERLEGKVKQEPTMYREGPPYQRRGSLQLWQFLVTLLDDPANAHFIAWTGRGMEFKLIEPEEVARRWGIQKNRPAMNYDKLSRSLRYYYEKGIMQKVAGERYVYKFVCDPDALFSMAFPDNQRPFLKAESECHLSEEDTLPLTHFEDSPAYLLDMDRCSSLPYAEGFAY
Outline: as §1

[3] = target: HSF1 (Homo sapiens, UniProt Q00613 1-529); conditions: protein: recombinant; tags: N-terminal GST; chain copies: 3; dsDNA, one strand shown
Chain of HSF1 (Q00613 whole entry): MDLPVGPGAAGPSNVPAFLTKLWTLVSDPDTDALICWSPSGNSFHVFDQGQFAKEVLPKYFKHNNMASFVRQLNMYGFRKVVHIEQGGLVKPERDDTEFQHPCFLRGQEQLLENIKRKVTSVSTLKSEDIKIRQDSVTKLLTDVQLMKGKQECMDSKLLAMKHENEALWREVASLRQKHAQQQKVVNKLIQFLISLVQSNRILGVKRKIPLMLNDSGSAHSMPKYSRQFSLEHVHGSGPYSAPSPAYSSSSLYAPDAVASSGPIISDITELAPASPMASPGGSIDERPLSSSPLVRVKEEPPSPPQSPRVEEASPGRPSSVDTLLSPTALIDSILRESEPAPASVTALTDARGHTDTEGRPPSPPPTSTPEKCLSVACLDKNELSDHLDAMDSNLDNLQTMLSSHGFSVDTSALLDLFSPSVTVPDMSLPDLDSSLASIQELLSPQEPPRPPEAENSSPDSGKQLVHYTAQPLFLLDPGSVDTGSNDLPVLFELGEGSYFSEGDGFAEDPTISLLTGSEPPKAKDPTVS
Outline: as §1

[4] = target: T2, SPIC (Homo sapiens, UniProt Q8N5J4 1-248); conditions: protein: recombinant; tags: N-terminal GST; dsDNA, one strand shown
T2 sequence: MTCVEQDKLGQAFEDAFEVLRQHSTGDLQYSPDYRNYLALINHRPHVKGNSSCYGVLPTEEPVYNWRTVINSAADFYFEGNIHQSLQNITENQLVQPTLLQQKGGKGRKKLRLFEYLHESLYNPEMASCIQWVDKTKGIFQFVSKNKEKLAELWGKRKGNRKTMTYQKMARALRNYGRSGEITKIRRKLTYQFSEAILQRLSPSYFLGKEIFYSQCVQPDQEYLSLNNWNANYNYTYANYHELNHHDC
Outline: as §1

[5] = target: ELF4 (Homo sapiens, UniProt Q99607 1-663); conditions: protein: recombinant; tags: N-terminal GST; dsDNA, one strand shown
Chain of ELF4 (Q99607 whole entry): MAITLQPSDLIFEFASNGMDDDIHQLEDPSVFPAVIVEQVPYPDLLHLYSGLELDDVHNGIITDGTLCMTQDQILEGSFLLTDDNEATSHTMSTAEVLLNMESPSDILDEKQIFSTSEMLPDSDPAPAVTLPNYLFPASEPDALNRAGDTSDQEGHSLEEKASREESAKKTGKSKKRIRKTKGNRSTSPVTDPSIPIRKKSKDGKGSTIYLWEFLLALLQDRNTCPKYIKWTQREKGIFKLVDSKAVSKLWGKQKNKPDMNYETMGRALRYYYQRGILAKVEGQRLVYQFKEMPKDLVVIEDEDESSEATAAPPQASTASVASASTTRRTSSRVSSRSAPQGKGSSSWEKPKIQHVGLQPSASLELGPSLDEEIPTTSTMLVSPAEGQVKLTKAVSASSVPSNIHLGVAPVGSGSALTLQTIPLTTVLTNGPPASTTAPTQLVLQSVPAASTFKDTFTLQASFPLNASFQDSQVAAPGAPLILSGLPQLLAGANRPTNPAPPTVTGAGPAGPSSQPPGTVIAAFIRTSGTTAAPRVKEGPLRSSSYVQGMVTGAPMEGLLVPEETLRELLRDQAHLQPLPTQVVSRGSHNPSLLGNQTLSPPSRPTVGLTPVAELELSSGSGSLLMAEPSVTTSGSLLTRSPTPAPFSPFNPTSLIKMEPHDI
Outline: as §1

[6] = target: T3, ELK4 (Homo sapiens, UniProt P28324-2 1-405); conditions: protein: recombinant; tags: N-terminal GST; dsDNA, one strand shown
T3 sequence: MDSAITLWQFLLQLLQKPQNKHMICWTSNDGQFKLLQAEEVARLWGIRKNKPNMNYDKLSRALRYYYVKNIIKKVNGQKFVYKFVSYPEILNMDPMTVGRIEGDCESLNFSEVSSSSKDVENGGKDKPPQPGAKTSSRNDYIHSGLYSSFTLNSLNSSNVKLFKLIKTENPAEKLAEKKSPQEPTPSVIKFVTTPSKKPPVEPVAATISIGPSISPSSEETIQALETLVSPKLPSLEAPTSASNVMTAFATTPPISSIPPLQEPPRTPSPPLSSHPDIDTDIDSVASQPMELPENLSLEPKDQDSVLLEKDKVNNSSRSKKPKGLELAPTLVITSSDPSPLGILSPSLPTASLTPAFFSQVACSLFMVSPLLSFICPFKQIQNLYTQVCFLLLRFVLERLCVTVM
Outline: as §1

[7] = target: T4, ETV2 (Homo sapiens, UniProt O00321 1-342); conditions: protein: recombinant; tags: N-terminal GST; dsDNA, one strand shown
T4 sequence: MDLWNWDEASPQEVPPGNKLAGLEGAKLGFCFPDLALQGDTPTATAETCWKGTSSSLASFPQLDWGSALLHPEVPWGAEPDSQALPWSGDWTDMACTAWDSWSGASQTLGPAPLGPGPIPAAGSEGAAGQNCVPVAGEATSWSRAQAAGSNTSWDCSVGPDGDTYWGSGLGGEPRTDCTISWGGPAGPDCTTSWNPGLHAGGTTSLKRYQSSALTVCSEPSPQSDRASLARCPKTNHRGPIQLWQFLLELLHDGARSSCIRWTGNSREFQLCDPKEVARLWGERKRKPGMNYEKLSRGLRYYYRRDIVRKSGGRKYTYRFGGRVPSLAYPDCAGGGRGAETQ
Outline: as §1

[8] = target: T5, ELF3 (Homo sapiens, UniProt P78545 1-371); conditions: protein: recombinant; tags: N-terminal GST; dsDNA, one strand shown
T5 sequence: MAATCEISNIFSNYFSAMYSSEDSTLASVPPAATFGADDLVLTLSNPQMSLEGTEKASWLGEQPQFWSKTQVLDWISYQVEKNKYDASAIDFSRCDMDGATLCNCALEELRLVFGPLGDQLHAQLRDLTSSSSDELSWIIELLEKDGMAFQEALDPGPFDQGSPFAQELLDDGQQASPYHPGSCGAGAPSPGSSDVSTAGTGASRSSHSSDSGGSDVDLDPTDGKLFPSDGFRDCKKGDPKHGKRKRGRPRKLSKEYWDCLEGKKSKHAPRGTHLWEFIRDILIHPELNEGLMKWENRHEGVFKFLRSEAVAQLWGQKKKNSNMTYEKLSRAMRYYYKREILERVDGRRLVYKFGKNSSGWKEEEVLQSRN
Outline: as §1

[9] = target: CRX (Homo sapiens, UniProt O43186 1-299); conditions: protein: recombinant; tags: N-terminal GST; dsDNA, one strand shown
Chain of CRX (O43186 whole entry): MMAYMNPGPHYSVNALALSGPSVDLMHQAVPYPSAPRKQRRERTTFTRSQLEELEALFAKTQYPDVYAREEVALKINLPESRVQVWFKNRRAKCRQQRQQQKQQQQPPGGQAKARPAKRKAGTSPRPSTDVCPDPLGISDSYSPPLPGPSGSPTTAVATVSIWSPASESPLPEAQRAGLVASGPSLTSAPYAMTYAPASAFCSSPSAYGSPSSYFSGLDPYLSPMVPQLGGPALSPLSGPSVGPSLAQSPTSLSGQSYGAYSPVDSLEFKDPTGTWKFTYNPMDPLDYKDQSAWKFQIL
Outline: as §1

[10] = target: ETV1 (Homo sapiens, UniProt P50549 1-477); conditions: protein: recombinant; tags: N-terminal GST; dsDNA, one strand shown
Chain of ETV1 (P50549 whole entry): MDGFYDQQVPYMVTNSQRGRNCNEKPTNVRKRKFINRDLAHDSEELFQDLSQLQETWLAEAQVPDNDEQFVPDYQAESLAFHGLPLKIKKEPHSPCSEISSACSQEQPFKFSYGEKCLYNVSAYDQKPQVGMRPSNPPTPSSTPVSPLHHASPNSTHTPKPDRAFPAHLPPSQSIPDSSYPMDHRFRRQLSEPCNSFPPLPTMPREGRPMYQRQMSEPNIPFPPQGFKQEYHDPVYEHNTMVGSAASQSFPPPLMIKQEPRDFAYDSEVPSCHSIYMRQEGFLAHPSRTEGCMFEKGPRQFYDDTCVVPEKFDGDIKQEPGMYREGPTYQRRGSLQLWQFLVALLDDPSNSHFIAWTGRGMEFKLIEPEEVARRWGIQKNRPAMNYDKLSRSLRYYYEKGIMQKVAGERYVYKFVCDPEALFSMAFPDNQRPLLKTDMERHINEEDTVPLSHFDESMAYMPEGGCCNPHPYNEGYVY
Outline: as §1

[11] = target: T6, ERF (Homo sapiens, UniProt P50548 1-548); conditions: protein: recombinant; tags: N-terminal GST; dsDNA, one strand shown
T6 sequence: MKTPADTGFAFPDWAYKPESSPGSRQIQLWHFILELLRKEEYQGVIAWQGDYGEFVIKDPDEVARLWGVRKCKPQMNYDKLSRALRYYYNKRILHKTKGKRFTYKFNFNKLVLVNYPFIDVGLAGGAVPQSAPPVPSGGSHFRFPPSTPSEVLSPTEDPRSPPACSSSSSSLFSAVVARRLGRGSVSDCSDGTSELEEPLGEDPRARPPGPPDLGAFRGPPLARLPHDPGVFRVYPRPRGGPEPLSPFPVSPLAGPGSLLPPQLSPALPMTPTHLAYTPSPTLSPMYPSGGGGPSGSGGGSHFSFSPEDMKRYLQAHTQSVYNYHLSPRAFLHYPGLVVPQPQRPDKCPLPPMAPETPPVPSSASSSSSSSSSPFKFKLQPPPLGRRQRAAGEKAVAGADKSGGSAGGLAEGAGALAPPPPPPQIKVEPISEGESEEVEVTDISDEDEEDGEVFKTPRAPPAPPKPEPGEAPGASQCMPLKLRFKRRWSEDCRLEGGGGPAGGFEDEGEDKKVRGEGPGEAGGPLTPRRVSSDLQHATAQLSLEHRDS
Outline: as §1

[12] = target: T7, ETV3L (Homo sapiens, UniProt Q6ZN32 1-361); conditions: protein: recombinant; tags: N-terminal GST; dsDNA, one strand shown
T7 sequence: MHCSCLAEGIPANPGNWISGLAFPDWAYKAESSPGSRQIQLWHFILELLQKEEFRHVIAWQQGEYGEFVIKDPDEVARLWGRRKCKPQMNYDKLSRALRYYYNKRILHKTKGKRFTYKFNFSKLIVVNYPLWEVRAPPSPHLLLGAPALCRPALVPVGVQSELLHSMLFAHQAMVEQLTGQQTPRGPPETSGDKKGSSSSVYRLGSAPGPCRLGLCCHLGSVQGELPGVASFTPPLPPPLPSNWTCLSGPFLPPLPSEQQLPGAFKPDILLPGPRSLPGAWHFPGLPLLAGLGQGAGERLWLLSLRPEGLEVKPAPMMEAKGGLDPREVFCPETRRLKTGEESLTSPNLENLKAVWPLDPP
Outline: as §1

[13] = target: T8, ETS2 (Homo sapiens, UniProt P15036 1-469); conditions: protein: recombinant; tags: N-terminal GST; dsDNA, one strand shown
T8 sequence: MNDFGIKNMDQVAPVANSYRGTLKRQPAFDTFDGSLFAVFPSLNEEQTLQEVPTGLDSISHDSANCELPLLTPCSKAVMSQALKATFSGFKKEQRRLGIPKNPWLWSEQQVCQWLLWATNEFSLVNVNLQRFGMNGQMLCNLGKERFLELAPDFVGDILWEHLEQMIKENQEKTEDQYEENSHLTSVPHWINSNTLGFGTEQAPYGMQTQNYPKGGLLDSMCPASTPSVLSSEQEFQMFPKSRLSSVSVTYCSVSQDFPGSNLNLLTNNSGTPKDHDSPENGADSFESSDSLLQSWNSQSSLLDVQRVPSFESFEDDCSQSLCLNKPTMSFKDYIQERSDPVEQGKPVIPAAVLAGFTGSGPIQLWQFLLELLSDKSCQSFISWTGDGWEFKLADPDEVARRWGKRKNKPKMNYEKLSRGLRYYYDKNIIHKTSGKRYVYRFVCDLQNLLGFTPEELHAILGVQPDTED
Outline: as §1

[14] = target: T9, SPDEF (Homo sapiens, UniProt O95238 1-335); conditions: protein: recombinant; tags: N-terminal GST; dsDNA, one strand shown
T9 sequence: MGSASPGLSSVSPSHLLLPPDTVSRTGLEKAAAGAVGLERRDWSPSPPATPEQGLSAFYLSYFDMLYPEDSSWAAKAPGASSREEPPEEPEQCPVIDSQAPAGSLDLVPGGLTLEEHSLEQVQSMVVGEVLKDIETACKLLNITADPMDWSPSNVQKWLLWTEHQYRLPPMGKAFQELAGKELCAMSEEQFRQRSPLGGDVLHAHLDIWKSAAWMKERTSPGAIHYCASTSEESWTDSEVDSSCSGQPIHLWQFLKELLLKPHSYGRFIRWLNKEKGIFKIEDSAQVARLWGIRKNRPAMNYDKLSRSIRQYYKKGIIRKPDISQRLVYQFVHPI
Outline: as §1

[15] = target: T10, ETV7 (Homo sapiens, UniProt Q9Y603 1-341); conditions: protein: recombinant; tags: N-terminal GST; dsDNA, one strand shown
T10 sequence: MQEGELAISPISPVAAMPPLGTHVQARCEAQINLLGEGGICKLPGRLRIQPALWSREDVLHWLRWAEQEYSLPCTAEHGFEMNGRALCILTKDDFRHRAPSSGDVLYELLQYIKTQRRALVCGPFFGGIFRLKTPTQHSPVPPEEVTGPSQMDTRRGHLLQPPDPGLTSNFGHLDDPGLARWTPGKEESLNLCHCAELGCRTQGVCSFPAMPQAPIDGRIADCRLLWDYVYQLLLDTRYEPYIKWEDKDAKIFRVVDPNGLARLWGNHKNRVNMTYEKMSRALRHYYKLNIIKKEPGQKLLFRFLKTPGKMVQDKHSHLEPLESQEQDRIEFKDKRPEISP
Outline: as §1

[16] = target: T11, ELF5 (Homo sapiens, UniProt Q9UKW6-2 1-255); conditions: protein: recombinant; tags: N-terminal GST; dsDNA, one strand shown
T11 sequence: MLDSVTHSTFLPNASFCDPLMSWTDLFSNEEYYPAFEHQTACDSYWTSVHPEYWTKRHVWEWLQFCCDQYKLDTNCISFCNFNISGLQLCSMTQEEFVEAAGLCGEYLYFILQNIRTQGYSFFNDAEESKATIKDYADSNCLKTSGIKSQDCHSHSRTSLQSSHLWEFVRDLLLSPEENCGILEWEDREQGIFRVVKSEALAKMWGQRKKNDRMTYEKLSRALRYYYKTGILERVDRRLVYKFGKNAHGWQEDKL
Outline: as §1

[17] = target: T12, ETV3 (Homo sapiens, UniProt P41162-2 1-143); conditions: protein: recombinant; tags: N-terminal GST; dsDNA, one strand shown
T12 sequence: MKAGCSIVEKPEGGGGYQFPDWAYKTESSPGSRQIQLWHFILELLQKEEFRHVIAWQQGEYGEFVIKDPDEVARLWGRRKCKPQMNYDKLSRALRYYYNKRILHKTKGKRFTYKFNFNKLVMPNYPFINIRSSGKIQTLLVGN
Outline: as §1

[18] = target: ETV6 (Homo sapiens, UniProt P41212 1-452); conditions: protein: recombinant; tags: N-terminal GST; dsDNA, one strand shown
Chain of ETV6 (P41212 whole entry): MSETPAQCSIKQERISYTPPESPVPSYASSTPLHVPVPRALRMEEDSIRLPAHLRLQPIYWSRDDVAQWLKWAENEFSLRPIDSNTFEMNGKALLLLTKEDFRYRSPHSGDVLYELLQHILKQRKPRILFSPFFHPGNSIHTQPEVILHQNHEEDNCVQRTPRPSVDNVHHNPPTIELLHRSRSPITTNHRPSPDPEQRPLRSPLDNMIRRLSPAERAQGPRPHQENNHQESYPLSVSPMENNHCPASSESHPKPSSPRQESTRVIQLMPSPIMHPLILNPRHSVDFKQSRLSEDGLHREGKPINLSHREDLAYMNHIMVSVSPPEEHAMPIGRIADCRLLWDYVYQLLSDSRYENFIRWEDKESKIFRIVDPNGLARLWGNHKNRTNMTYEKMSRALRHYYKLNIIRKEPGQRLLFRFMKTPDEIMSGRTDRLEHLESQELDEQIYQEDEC
Outline: as §1

With TCCCTT the binding signal [1] was 1.51 fold enrichment (6-mer frequency, TF over GST control), the binding signal [2] was 1.5 fold enrichment (6-mer frequency, TF over GST control) and the binding signal [3] was 1.51 fold enrichment (6-mer frequency, TF over GST control). For the same sequence, the binding signal [4] was 1.66 fold enrichment (6-mer frequency, TF over GST control), the binding signal [5] was 1.68 fold enrichment (6-mer frequency, TF over GST control) and the binding signal [6] was 1.41 fold enrichment (6-mer frequency, TF over GST control). The binding signal [7] was 1.32 fold enrichment (6-mer frequency, TF over GST control), the binding signal [8] was 1.5 fold enrichment (6-mer frequency, TF over GST control) and the binding signal [9] was 1.69 fold enrichment (6-mer frequency, TF over GST control). The binding signal [10] was 1.49 fold enrichment (6-mer frequency, TF over GST control), the binding signal [11] was 1.57 fold enrichment (6-mer frequency, TF over GST control) and the binding signal [12] was 1.64 fold enrichment (6-mer frequency, TF over GST control). For the same sequence, the binding signal [13] was 1.67 fold enrichment (6-mer frequency, TF over GST control), the binding signal [14] was 1.61 fold enrichment (6-mer frequency, TF over GST control) and the binding signal [15] was 1.57 fold enrichment (6-mer frequency, TF over GST control). For the same sequence, the binding signal [16] was 1.72 fold enrichment (6-mer frequency, TF over GST control), the binding signal [17] was 1.54 fold enrichment (6-mer frequency, TF over GST control) and the binding signal [18] was 1.53 fold enrichment (6-mer frequency, TF over GST control).
